SMILES strings stand for the structures. A number with no mark means an inactive call. For some of these results: Results with a measured potency or affinity are listed apart. Activity calls are given as the source filed them. Unless noted, no rule for the calls is given here.

The nature of assay [1]: antimalarial activity against Dd2 strain (AID 2302;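 active = growth inhibition above 50% at the single 2 µM test dose, taken to imply half-maximal potency below 2 µM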;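 also: 0% = DMSO untreated growth and 100% = chloroquine plus artemisinin killed control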). The conditions noted are these: P. falciparum Dd2 in RBCs, LDH growth readout, 72 h; at 2 µM; hits give high values.
Assay [2] can be described thus: human hepatoma cell viability loss – ATP luminescence, cytotoxicity control for P. falciparum antimalarial project, primary screen (AID 2303;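 active = inhibition above 50%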;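 also: 0% = DMSO wells and 100% = digitonin-killed cells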). The conditions noted are these: HepG2 viability, 24-48 h, at 10 µM, hits give high values.
For assay [3], the target named is L-lactate dehydrogenase (Plasmodium falciparum (isolate CDC / Honduras)) (UniProt Q27743). The assay is described as follows: PfLDH activity inhibition – cell lysate, 3D7 strain, counter-screen for P. falciparum growth inhibition project (AID 2304).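 Also: 0% = vehicle and 100% = reference inhibitor.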 The conditions noted are these: P. falciparum 3D7 crude extract, LDH APAD/NBT absorbance; at 2 µM; hits give high values. On the technique in general: Counterscreens check selectivity or assay interference.

Assay [4] is described as follows: inhibition of 3D7 malaria parasite growth – strain 3D7 (AID 2306).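 Also: 0% = DMSO wells and 100% = chloroquine plus artemisinin control wells.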 The conditions noted are these: P. falciparum 3D7 erythrocytic growth, LDH absorbance, 72 h; at 2 µM; hits give high values.
Assay [5] addresses Calcium-dependent protein kinase 1 (Plasmodium falciparum (isolate 3D7)) (UniProt P62344). The assay is described as follows: PfCDPK1 kinase inhibitors, biochemical, TCAMS library (AID 1159585; cut-off not given, nearly all actives have IC50 up to about 0.98 µM;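 also: inhibitors leave more ATP so luminescence rises with inhibition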). The conditions noted are these: recombinant PfCDPK1, Kinase-Glo ATP depletion luminescence. (Kinase-Glo reads ATP consumption through a luciferase reaction.)
Assay [6] addresses Plasmodium falciparum protein kinase 6 (PK6, PF3D7_1337100) (UniProt Q8IDW1). The assay is described as follows: PfPK6 kinase inhibitors, biochemical, TCAMS library (AID 1159586). The conditions noted are these: recombinant PfPK6, Kinase-Glo ATP depletion luminescence.
For assay [7], the target named is Protein kinase 7 (PK7), Plasmodium falciparum 3D7 (PF3D7_0213400) (UniProt Q7YTF7). The assay is described as follows: inhibition of Plasmodium PK7 catalytic activity – biochemical, TCAMS antimalarial set, Kinase-Glo luminescence (AID 1159587). The conditions noted are these: recombinant PfPK7, Kinase-Glo ATP depletion luminescence.
Assay [8] deals with Calcium-dependent protein kinase 4 (Plasmodium falciparum (isolate 3D7)) (UniProt Q8IBS5). Put plainly: PfCDPK4 kinase inhibitors, biochemical, TCAMS library (AID 1159588; cut-off not given, nearly all actives have IC50 up to about 0.91 µM). The conditions noted are these: recombinant PfCDPK4, Kinase-Glo ATP depletion luminescence.
Chain of Calcium-dependent protein kinase 4 (Plasmodium falciparum (isolate 3D7)) (Q8IBS5 whole entry, looked up): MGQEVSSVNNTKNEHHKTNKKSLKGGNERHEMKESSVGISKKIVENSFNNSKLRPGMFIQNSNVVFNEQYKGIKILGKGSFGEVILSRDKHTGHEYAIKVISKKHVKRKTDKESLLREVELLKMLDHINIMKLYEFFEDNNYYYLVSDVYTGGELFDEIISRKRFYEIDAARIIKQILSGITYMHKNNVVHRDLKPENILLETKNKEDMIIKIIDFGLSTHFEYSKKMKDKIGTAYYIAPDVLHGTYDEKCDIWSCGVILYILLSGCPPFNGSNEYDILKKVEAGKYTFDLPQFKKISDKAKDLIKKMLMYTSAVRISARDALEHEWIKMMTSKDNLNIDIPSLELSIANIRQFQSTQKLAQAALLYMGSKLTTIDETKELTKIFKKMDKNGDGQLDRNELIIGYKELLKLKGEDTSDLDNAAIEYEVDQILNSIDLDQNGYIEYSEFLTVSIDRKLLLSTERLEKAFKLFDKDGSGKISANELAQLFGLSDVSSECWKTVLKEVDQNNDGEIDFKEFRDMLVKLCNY

Chain of L-lactate dehydrogenase (Plasmodium falciparum (isolate CDC / Honduras)) (Q27743 whole entry, looked up): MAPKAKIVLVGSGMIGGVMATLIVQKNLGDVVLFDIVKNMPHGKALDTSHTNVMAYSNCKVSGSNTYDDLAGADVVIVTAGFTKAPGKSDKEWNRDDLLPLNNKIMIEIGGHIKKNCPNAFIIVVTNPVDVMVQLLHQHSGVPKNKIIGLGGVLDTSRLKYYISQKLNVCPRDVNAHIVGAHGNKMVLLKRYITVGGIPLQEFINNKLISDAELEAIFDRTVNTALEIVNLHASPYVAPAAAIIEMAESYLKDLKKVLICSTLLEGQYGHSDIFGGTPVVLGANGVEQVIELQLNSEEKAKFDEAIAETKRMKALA
Chain of Protein kinase 7 (PK7), Plasmodium falciparum 3D7 (PF3D7_0213400) (Q7YTF7 1-343): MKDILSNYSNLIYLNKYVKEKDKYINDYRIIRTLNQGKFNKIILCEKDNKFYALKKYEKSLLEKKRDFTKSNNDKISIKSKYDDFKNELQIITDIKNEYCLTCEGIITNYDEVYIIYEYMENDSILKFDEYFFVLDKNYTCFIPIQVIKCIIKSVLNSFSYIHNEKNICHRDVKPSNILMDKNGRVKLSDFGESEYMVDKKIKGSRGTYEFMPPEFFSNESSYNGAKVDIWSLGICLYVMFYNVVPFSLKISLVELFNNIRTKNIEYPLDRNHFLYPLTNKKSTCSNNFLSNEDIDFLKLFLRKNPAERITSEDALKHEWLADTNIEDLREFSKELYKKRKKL
Chain of Calcium-dependent protein kinase 1 (Plasmodium falciparum (isolate 3D7)) (P62344 whole entry, looked up): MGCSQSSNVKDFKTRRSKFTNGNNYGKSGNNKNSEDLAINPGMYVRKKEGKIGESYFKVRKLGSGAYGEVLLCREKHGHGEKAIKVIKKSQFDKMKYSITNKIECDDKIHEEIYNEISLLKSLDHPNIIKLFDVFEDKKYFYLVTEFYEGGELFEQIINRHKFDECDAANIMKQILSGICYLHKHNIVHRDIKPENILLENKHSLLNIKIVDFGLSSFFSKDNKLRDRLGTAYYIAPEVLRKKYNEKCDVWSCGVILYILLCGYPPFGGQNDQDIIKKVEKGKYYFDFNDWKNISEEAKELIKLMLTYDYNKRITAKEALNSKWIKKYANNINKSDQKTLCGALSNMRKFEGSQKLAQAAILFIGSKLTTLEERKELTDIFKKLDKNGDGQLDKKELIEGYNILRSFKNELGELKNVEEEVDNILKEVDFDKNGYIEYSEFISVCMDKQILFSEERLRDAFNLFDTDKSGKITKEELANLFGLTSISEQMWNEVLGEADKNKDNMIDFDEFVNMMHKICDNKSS
Chain of Plasmodium falciparum protein kinase 6 (PK6, PF3D7_1337100) (Q8IDW1 1-305): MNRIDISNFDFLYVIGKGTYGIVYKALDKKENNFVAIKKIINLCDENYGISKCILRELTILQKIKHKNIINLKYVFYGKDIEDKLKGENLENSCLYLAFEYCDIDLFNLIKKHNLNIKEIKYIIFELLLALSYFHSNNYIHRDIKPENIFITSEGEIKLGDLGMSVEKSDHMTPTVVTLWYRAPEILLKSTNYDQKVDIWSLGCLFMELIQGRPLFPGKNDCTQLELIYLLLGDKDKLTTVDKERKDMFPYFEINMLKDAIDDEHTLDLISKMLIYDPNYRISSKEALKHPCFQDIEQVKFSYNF

A word on the inhibition: it is the change of the read-out against control, counted positive when it falls. With `Cc1cccc2[nH]c(-c3ccc(-c4cccc(CN5CCCC5CN)c4)cc3)nc12` (stereo not given), the growth inhibition in assay [1] was 32%; in assay [4], 91% (active). The inhibition in assay [2] was 7%; in assay [3], 3%. For the same molecule, the result in assay [5], in assay [6], in assay [7] and in assay [8] was inactive.
`c1ccc2[nH]c(-c3ccc(-c4ccc(CN5CCN(c6ccncc6)CC5)cc4)s3)nc2c1`: the growth inhibition in assay [1] was 100% (active); in assay [4], 101% (active). Moreover, the inhibition in assay [2] was 25%; in assay [3] it was -5%. In addition, the result in assay [5], in assay [6], in assay [7] and in assay [8] was inactive.
Consider `CN(C)c1ccc(CN2CCC(NC(=O)c3ccc(-c4ccccc4Cl)s3)CC2)cc1`, for which the growth inhibition is 27% in assay [1] and 82% (active) in assay [4]. The inhibition in assay [2] was 35%; in assay [3] it was -1%. For the same molecule, the result in assay [5], in assay [6], in assay [7] and in assay [8] was inactive.
For the molecule `O=C(Cn1c(CCc2cccc(F)c2F)nc(=O)c2cccnc21)N(Cc1ccc(-c2ccc(C(F)(F)F)cc2)cc1)C1CCN(C2CCSCC2)CC1`, the growth inhibition was 63% (active) in assay [1] and 101% (active) in assay [4]. For the same molecule, the inhibition in assay [2] was 49%; in assay [3], 3%. For the same molecule, the outcome in assay [5], in assay [6], in assay [7] and in assay [8] was inactive.
On to `N#Cc1cccc(-c2cccc(C(=O)NC3CCC(CCN4CCc5ccc(C#N)cc5CC4)CC3)c2)c1` (stereo not given), for which the growth inhibition in assay [1] was 57% (active); in assay [4], 99% (active). The inhibition was 31% in assay [2] and -6% in assay [3]. The result in assay [5], in assay [6], in assay [7] and in assay [8] was inactive.
`Cc1cccc2[nH]c(-c3cccc(-c4ccc(NC(=O)COc5ccccc5C(N)=O)cc4)c3)nc12`: the figures for the growth inhibition in assay [1] and in assay [4] were 47% and 101% (active), respectively. The results for the inhibition in assay [2] and in assay [3] were 18% and -8%, respectively. For the same molecule, the outcome in assay [5], in assay [6], in assay [7] and in assay [8] was inactive.
Regarding `CN1CCN(c2ccnc3ccc(NC(=O)Nc4ccc(-c5ccncc5)c5ccccc45)cc23)CC1`, the growth inhibition was 84% (active) in assay [1] and 101% (active) in assay [4]. Also, the inhibition was 76% (active) in assay [2] and -4% in assay [3]. In addition, the outcome in assay [5], in assay [6], in assay [7] and in assay [8] was inactive.
For the molecule `Oc1ccc2nc(NCCCc3ccccc3)nc(NCCc3ccccc3)c2c1`, the results for the growth inhibition in assay [1] and in assay [4] were 88% (active) and 99% (active), respectively. Also, the inhibition is 31% in assay [2] and -3% in assay [3]. Also, the outcome in assay [5], in assay [6], in assay [7] and in assay [8] was inactive.
As to `COc1ccc(-c2ccc(S(=O)(=O)Nc3cc4c(cc3OC(C)C)CCNCC4)cc2)cc1`, the growth inhibition in assay [1] was -1%; in assay [4], 86% (active). The results for the inhibition in assay [2] and in assay [3] were 16% and 3%, respectively. In addition, the result in assay [5], in assay [6], in assay [7] and in assay [8] was inactive.
On to `C=C(C)Cn1cc(C2CCN(CCCCNC(=O)c3sc(-c4ccc(Cl)cc4Cl)nc3CO)CC2)c2ccccc21`, for which the growth inhibition in assay [1] is 19%; in assay [4], 82% (active). Also, the results for the inhibition in assay [2] and in assay [3] were 22% and 4%, respectively. Besides, the outcome in assay [5], in assay [6], in assay [7] and in assay [8] was inactive.
As for `COc1cccc(-c2cnc(N)c(-c3nc4cc(Cl)c(F)cc4[nH]3)c2)c1`, the growth inhibition in assay [1] was 26%; in assay [4] it was 100% (active). For the same molecule, the inhibition in assay [2] is 37%; in assay [3], 6%. Further, the outcome in assay [5], in assay [6], in assay [7] and in assay [8] was inactive.
Take `O=C(Nc1ccccc1)N(Cc1ccccc1-c1cccc(CNCc2ccc3c(c2)OCO3)c1)C1CCN(Cc2ccccc2)CC1`: the growth inhibition in assay [1] was 64% (active); in assay [4] it was 101% (active). Moreover, the inhibition in assay [2] is 35%; in assay [3], 1%. The result in assay [5], in assay [6], in assay [7] and in assay [8] was inactive.
Turning to `CNC(=O)C1Cc2c([nH]c3ccc(Cl)cc23)C2(CCN(CCc3ccccc3)CC2)N1` (stereo not given), the growth inhibition was 16% in assay [1] and 98% (active) in assay [4]. Also, the inhibition is 2% in assay [2] and -2% in assay [3]. Further, the outcome in assay [5], in assay [6], in assay [7] and in assay [8] was inactive.
In the case of `CCC(C)(C)c1ccc(Oc2ccc(NC(=O)Nc3ccc(Cl)c(Cl)c3)cc2)cc1`, the values for the growth inhibition in assay [1] and in assay [4] were 97% (active) and 98% (active), respectively. The inhibition in assay [2] was 13%; in assay [3], -1%. Also, the result in assay [5], in assay [6], in assay [7] and in assay [8] was inactive.
For `COc1ccc(NC(C)C(=O)Nc2ccc(Br)cc2)cc1S(=O)(=O)N1CCCCC1` (stereo not given), the figures for the growth inhibition in assay [1] and in assay [4] were 97% (active) and 99% (active), respectively. For the same molecule, the inhibition is 2% in assay [2] and -2% in assay [3]. Moreover, the outcome in assay [5], in assay [6], in assay [7] and in assay [8] was inactive.
In the case of `Cc1cc(Nc2ccc(O)cc2)nc2cc(O)ccc12`, the results for the growth inhibition in assay [1] and in assay [4] were 9% and 100% (active), respectively. Besides, the values for the inhibition in assay [2] and in assay [3] were 0% and -2%, respectively. Besides, the result in assay [5], in assay [6], in assay [7] and in assay [8] was inactive.
As to `COc1ccccc1C1CCN(Cc2csc(NC(=O)c3ccc(-c4ccc(C(F)(F)F)cc4)cc3)n2)CC1`, the figures for the growth inhibition in assay [1] and in assay [4] were 23% and 85% (active), respectively. Further, the results for the inhibition in assay [2] and in assay [3] were 62% (active) and -2%, respectively. Further, the outcome in assay [5], in assay [6], in assay [7] and in assay [8] was inactive.
In the case of `COc1cccc2cc(C(=O)N[C@@H](CC(C)C)C(=O)N[C@H](/C=N/N3C(=O)CN(Cc4ccccc4)C3=O)CCc3ccccc3)oc12`, the growth inhibition is 52% (active) in assay [1] and 85% (active) in assay [4]. Further, the inhibition in assay [2] is 14%; in assay [3] it was -1%. The result in assay [5], in assay [6], in assay [7] and in assay [8] was inactive.
As to `CCOc1ccc(C(C)NC(=O)c2ccc(OC)c(Br)c2)cc1OCC` (stereo not given), the growth inhibition in assay [1] and in assay [4] was 100% (active) each time. In addition, the inhibition in assay [2] was 9%; in assay [3] it was 2%. For the same molecule, the outcome in assay [5], in assay [6], in assay [7] and in assay [8] was inactive.
`COc1cccc(C(=O)N2CCOC(CCN3CCC(c4ccccc4)CC3)(c3ccc(Cl)c(Cl)c3)C2)c1` (stereo not given): the growth inhibition in assay [1] was 63% (active); in assay [4], 87% (active). The inhibition is 38% in assay [2] and -2% in assay [3]. Also, the result in assay [5], in assay [6], in assay [7] and in assay [8] was inactive.

Source of the values: PubChem BioAssay.
